# According to PubChem BioAssay (NCATS):
# Inconclusive results are not listed. A call without a number means that no potency is given here. Activity calls are given as the source filed them. Unless noted, calls follow the shape of the dose curve; as a rule, active = well fitted inhibition curve with a large enough effect; inconclusive = small, poorly fitted or top-dose-only effect; inactive = flat fitted curve, though single readings scatter.
# What was measured:
# [1] = biological target: Luciferin 4-monooxygenase (Photinus pyralis) (UniProt P08659); test: Biochemical firefly luciferase enzyme assay for NPC (AID 624030);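 also: purified P. pyralis luciferase at 10 nM with luciferin and ATP substrate; nearly all actives have a fitted effect of over 70% in size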
# Method in brief: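 Counter-screen for direct inhibition of the luciferase enzyme by approved-drug library compounds, run at 10 nM enzyme in 50 mM Tris acetate (final). Luminescence was read within 5 min of enzyme-buffer addition and normalized to PTC124 versus DMSO (0%).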
# [2] = S16 Schwann cell PMP22 intronic element beta-lactamase assay (AID 624044; calls by dose curve; also: potency is read from the fitted curve at half-maximal effect; nearly all actives have a fitted effect of over 15% in size)
# Method in brief: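 Rat S16 Schwann cells with beta-Lac driven by a PMP22 intronic element, compound-treated 24 h at 37 °C. LiveBLAzer FRET B/G read: 460 nm normalized to potassium clavulanate vs DMSO; 535 nm FRET as viability; concentration-effect curves classified.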
# [3] = biological target: Glutathione peroxidase 1 (Homo sapiens) (UniProt P07203); test: Primary qHTS Assay for Inhibitors of Recombinant Selenoprotein Glutathione Peroxidase 1 (GPX1) (AID 1845191); also: nearly all actives have a fitted effect of over 65% in size
# Method in brief: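 Recombinant GPX1 (10 nM final) was preincubated with compound for 30 min at room temperature, then reacted with 1 mM GSH, 0.5 mM CHP, 0.5 mM NADPH and 100 nM glutathione reductase; NADPH fluorescence (340/450 nm) was read at 0 and 15 min.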
# [4] = biological target: Phospholipid hydroperoxide glutathione peroxidase GPX4 (Homo sapiens) (UniProt P36969); test: Primary qHTS Assay for Inhibitors of Recombinant Selenoprotein Glutathione Peroxidase 4 (GPX4) (AID 1845192); also: nearly all actives have a fitted effect of over 65% in size
# Method in brief: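 GR-coupled readout: 100 nM GR, 1 mM GSH, 0.5 mM NADPH; NADPH fluorescence (ex 340/em 450 nm) read at t=0 and after 15 min RT. GPX4 200 nM, preincubated 30 min with compound; substrate 0.5 mM CHP.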
# CP192 = test: qHTS profiling for inhibitors of Plasmodium falciparum proliferation (AID 504749); also: nearly all actives have a fitted effect of over 60% in size; details: P. falciparum in erythrocytes, SYBR Green DNA, 72 h; series mostly up to 28.7 µM
# Method in brief: (§1)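 Parasite proliferation within erythrocytes, 72 h exposure. Endpoint: SYBR Green I fluorescence after overnight lysis at room temperature. Controls: 0.29 uM artemisinin, DMSO.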
# CP194 = test: as above; details: P. falciparum in erythrocytes, SYBR Green DNA, 72 h; series mostly up to 28.7 µM
# Method in brief: as §1
# CP201 = test: as above; details: P. falciparum in erythrocytes, SYBR Green DNA, 72 h; series mostly up to 28.7 µM
# Method in brief: as §1
# CP203 = test: as above; details: P. falciparum in erythrocytes, SYBR Green DNA, 72 h; series mostly up to 28.7 µM
# Method in brief: as §1
# CP211 = test: as above; details: P. falciparum in erythrocytes, SYBR Green DNA, 72 h; series mostly up to 28.7 µM
# Method in brief: as §1
# CP215 = test: as above; details: P. falciparum in erythrocytes, SYBR Green DNA, 72 h; series mostly up to 28.7 µM
# Method in brief: as §1
# CP262 = test: as above; details: P. falciparum in erythrocytes, SYBR Green DNA, 72 h; series mostly up to 28.7 µM
# Method in brief: as §1
# CP266 = test: as above; details: P. falciparum in erythrocytes, SYBR Green DNA, 72 h; series mostly up to 28.7 µM
# Method in brief: as §1
# CP268 = test: as above; details: P. falciparum in erythrocytes, SYBR Green DNA, 72 h; series mostly up to 28.7 µM
# Method in brief: as §1
# CP269 = test: as above; details: P. falciparum in erythrocytes, SYBR Green DNA, 72 h; series mostly up to 28.7 µM
# Method in brief: as §1
# CP291 = test: as above; details: P. falciparum in erythrocytes, SYBR Green DNA, 72 h; series mostly up to 28.7 µM
# Method in brief: as §1
# CP297 = test: as above; details: P. falciparum in erythrocytes, SYBR Green DNA, 72 h; series mostly up to 28.7 µM
# Method in brief: as §1
# CP305 = test: as above; details: P. falciparum in erythrocytes, SYBR Green DNA, 72 h; series mostly up to 28.7 µM
# Method in brief: as §1
# CP315 = test: as above; details: P. falciparum in erythrocytes, SYBR Green DNA, 72 h; series mostly up to 28.7 µM
# Method in brief: as §1
# CP325 = test: as above; details: P. falciparum in erythrocytes, SYBR Green DNA, 72 h; series mostly up to 28.7 µM
# Method in brief: as §1
# CP329 = test: as above; details: P. falciparum in erythrocytes, SYBR Green DNA, 72 h; series mostly up to 28.7 µM
# Method in brief: as §1
# CP335 = test: as above; details: P. falciparum in erythrocytes, SYBR Green DNA, 72 h; series mostly up to 28.7 µM
# Method in brief: as §1
# DIV14 = test: as above; details: P. falciparum in erythrocytes, SYBR Green DNA, 72 h; series mostly up to 28.7 µM
# Method in brief: as §1
# DIV17 = test: as above; details: P. falciparum in erythrocytes, SYBR Green DNA, 72 h; series mostly up to 28.7 µM
# Method in brief: as §1
# DIV30 = test: as above; details: P. falciparum in erythrocytes, SYBR Green DNA, 72 h; series mostly up to 28.7 µM
# Method in brief: as §1
# GB4 = test: as above; details: P. falciparum in erythrocytes, SYBR Green DNA, 72 h; series mostly up to 28.7 µM
# Method in brief: as §1
# PC26 = test: as above; details: P. falciparum in erythrocytes, SYBR Green DNA, 72 h; series mostly up to 28.7 µM
# Method in brief: as §1
# W2 = test: as above; details: P. falciparum in erythrocytes, SYBR Green DNA, 72 h; series mostly up to 28.7 µM
# Method in brief: as §1
# Chain of Luciferin 4-monooxygenase (Photinus pyralis) (P08659 whole entry, looked up): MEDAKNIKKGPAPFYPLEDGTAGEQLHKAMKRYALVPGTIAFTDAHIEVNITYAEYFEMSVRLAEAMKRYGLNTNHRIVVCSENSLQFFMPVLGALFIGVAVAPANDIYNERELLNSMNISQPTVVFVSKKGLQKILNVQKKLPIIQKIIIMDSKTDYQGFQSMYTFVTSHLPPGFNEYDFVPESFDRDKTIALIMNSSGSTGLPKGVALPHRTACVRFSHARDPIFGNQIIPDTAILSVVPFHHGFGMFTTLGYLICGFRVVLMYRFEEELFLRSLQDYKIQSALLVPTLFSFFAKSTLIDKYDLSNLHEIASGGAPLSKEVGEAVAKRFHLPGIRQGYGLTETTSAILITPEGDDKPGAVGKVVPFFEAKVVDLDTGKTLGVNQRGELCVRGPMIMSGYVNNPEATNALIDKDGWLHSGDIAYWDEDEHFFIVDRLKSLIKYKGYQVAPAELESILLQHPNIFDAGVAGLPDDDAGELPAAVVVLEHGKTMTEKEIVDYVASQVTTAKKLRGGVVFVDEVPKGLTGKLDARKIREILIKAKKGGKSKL
# Chain of Glutathione peroxidase 1 (Homo sapiens) (P07203 whole entry, looked up): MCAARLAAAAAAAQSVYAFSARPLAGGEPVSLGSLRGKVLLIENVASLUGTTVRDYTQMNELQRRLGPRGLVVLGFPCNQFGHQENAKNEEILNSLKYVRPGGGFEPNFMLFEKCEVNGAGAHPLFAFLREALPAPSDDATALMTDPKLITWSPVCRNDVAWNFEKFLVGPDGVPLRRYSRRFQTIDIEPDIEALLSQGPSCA
# Chain of Phospholipid hydroperoxide glutathione peroxidase GPX4 (Homo sapiens) (P36969 whole entry, looked up): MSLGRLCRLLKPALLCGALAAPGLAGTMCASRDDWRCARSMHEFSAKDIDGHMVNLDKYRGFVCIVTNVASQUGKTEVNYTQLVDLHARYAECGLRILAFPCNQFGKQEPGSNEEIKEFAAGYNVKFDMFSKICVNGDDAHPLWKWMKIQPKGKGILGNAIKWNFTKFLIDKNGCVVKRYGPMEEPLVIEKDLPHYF
structure (smiles),measurement,setting,value
Nc1nc(Cl)nc2c1ncn2C1CC(O)C(CO)O1 (configuration not stated),Potency,[1],inactive
same,Potency,[2],3.55 µM (active)
same,Potency,[3],inactive
same,Potency,[4],inactive
same,Potency,CP192,inactive
same,Potency,CP194,inactive
same,Potency,CP201,inactive
same,Potency,CP203,inactive
same,Potency,CP211,inactive
same,Potency,CP215,inactive
same,Potency,CP262,inactive
same,Potency,CP266,inactive
same,Potency,CP268,inactive
same,Potency,CP269,inactive
same,Potency,CP291,inactive
same,Potency,CP297,inactive
same,Potency,CP305,inactive
same,Potency,CP315,inactive
same,Potency,CP325,inactive
same,Potency,CP329,inactive
same,Potency,CP335,inactive
same,Potency,DIV14,inactive
same,Potency,DIV17,inactive
same,Potency,DIV30,inactive
same,Potency,GB4,inactive
same,Potency,PC26,inactive
same,Potency,W2,inactive
